In PubChem BioAssay:
A number with no mark means an inactive call. For some of these results: Measured potencies and affinities stand elsewhere. Calls of active or inactive are those of the source. Unless noted, how the calls were made is not given here.

Key:
[1] = antimalarial activity against Dd2 strain (AID 2302;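 active means growth inhibition above 50% at the single 2 µM test dose, taken to imply half-maximal potency below 2 µM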;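 further: 0% = DMSO untreated growth and 100% = chloroquine plus artemisinin killed control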); conditions: P. falciparum Dd2 in RBCs, LDH growth readout, 72 h; at 2 µM; active compounds read high
[2] = HepG2 cytotoxicity, primary screen, cytotoxicity control for P. falciparum antimalarial project, cell-based, ATP luminescence (AID 2303;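 active means inhibition above 50%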;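 further: 0% = DMSO wells and 100% = digitonin-killed cells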); conditions: HepG2 viability, 24-48 h, at 10 µM, active compounds read high
[3] = biological target: L-lactate dehydrogenase (Plasmodium falciparum (isolate CDC / Honduras)) (UniProt Q27743); assay: PfLDH activity inhibition – cell lysate, 3D7 strain, counter-screen for P. falciparum growth inhibition project (AID 2304);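 further: 0% = vehicle and 100% = reference inhibitor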; conditions: P. falciparum 3D7 crude extract, LDH APAD/NBT absorbance; at 2 µM; active compounds read high
[4] = inhibition of 3D7 malaria parasite growth – strain 3D7 (AID 2306);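 further: 0% = DMSO wells and 100% = chloroquine plus artemisinin control wells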; conditions: P. falciparum 3D7 erythrocytic growth, LDH absorbance, 72 h; at 2 µM; active compounds read high
[5] = biological target: Calcium-dependent protein kinase 1 (Plasmodium falciparum (isolate 3D7)) (UniProt P62344); assay: PfCDPK1 kinase inhibitors, biochemical, TCAMS library (AID 1159585; cut-off not given, nearly all actives have IC50 up to about 0.98 µM;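 further: inhibitors leave more ATP so luminescence rises with inhibition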); conditions: recombinant PfCDPK1, Kinase-Glo ATP depletion luminescence
[6] = biological target: Plasmodium falciparum protein kinase 6 (PK6, PF3D7_1337100) (UniProt Q8IDW1); assay: PfPK6 kinase inhibitors, biochemical, TCAMS library (AID 1159586); conditions: recombinant PfPK6, Kinase-Glo ATP depletion luminescence
[7] = biological target: Protein kinase 7 (PK7), Plasmodium falciparum 3D7 (PF3D7_0213400) (UniProt Q7YTF7); assay: inhibition of Plasmodium PK7 catalytic activity – biochemical, TCAMS antimalarial set, Kinase-Glo luminescence (AID 1159587); conditions: recombinant PfPK7, Kinase-Glo ATP depletion luminescence
[8] = biological target: Calcium-dependent protein kinase 4 (Plasmodium falciparum (isolate 3D7)) (UniProt Q8IBS5); assay: PfCDPK4 kinase inhibitors, biochemical, TCAMS library (AID 1159588; cut-off not given, nearly all actives have IC50 up to about 0.91 µM); conditions: recombinant PfCDPK4, Kinase-Glo ATP depletion luminescence
Calcium-dependent protein kinase 4 (Plasmodium falciparum (isolate 3D7)), sequence (Q8IBS5 whole entry, looked up): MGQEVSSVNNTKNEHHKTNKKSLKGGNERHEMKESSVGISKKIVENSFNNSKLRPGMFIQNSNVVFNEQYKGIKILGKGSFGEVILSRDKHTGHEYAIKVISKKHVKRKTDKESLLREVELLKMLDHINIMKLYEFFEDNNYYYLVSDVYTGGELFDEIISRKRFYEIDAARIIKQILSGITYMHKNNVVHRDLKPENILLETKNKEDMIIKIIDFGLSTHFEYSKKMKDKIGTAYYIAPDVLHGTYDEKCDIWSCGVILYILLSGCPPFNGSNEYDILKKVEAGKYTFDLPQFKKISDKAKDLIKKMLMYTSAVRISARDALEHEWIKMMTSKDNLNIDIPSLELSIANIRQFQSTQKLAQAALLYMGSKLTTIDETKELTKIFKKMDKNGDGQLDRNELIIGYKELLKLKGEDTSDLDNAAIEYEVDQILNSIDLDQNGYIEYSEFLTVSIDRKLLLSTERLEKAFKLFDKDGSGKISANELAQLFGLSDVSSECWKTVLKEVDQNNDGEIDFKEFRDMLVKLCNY

Protein kinase 7 (PK7), Plasmodium falciparum 3D7 (PF3D7_0213400), sequence (Q7YTF7 1-343): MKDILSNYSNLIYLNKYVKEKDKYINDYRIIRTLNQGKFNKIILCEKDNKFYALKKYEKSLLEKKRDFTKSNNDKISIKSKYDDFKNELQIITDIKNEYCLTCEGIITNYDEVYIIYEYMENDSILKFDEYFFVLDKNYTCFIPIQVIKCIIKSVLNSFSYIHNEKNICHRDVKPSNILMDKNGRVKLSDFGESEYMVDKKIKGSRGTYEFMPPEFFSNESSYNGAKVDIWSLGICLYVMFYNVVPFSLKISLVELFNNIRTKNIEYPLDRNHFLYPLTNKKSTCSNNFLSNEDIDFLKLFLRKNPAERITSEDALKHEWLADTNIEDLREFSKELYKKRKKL
Plasmodium falciparum protein kinase 6 (PK6, PF3D7_1337100), sequence (Q8IDW1 1-305): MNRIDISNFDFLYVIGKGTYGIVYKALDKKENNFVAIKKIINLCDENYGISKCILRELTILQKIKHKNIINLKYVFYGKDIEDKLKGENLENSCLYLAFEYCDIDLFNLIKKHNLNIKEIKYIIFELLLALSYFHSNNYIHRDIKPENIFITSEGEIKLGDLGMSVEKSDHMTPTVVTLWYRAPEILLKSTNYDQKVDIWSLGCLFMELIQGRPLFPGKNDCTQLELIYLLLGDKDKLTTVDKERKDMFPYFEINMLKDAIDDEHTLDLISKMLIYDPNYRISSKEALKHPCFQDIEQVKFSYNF
L-lactate dehydrogenase (Plasmodium falciparum (isolate CDC / Honduras)), sequence (Q27743 whole entry, looked up): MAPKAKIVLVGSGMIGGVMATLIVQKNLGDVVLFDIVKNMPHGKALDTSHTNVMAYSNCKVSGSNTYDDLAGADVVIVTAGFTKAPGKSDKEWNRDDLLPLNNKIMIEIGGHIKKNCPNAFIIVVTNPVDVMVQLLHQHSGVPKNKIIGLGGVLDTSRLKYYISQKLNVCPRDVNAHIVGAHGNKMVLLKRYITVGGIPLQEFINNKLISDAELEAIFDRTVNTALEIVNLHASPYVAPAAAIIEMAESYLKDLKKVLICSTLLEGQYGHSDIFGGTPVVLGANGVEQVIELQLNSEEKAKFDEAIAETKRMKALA
Calcium-dependent protein kinase 1 (Plasmodium falciparum (isolate 3D7)), sequence (P62344 whole entry, looked up): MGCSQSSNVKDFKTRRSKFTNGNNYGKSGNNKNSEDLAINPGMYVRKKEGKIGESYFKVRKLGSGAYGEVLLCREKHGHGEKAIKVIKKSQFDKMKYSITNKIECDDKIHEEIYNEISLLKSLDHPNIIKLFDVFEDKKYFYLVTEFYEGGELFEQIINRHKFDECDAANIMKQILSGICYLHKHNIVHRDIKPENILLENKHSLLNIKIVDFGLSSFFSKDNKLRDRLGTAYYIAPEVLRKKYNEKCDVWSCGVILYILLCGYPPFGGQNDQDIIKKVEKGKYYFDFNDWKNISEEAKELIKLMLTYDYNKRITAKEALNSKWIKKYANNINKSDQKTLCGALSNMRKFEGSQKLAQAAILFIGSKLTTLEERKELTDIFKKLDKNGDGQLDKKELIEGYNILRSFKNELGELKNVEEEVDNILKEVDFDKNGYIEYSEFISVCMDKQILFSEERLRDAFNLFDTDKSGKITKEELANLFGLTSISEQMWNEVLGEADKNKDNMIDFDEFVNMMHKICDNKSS

| Compound | growth inhibition [1] | inhibition [2] | inhibition [3] [%] | growth inhibition [4] | outcome [5] | outcome [6] | outcome [7] | outcome [8] |
| --- | --- | --- | --- | --- | --- | --- | --- | --- |
| Cc1c(-c2cccc(Br)c2)[nH]c2nc(N)nc(N)c12 | 61% (active) | 8% | -4 | 100% (active) | inactive | inactive | inactive | inactive |
| COc1cc2c(cc1OC)CC(NCCCCCCNCCc1ccc(Cl)cc1)CC2 (stereo not drawn) | -1% | 50% (active) | 1 | 98% (active) | inactive | inactive | inactive | inactive |
| CCCCCCCCN1CCN(CCCCCCNc2c3ccccc3nc3ccccc23)CC1 | 100% (active) | 100% (active) | -4 | 101% (active) | inactive | inactive | inactive | inactive |
| O=C(Nc1nc2cc(S(=O)(=O)NCCc3cccc(F)c3)ccc2n1CCCn1ccnc1)c1ccc(Cl)cc1 | 8% | -24% | 0 | 90% (active) | inactive | inactive | inactive | inactive |
| COc1ccc(CCNCCCCNCCc2ccc(OC)c3ccccc23)c2ccccc12 | 33% | 100% (active) | -1 | 100% (active) | inactive | inactive | inactive | inactive |
| Nc1ncc(-c2ccccc2)cc1-c1cccc2ncccc12 | 99% (active) | 82% (active) | -2 | 97% (active) | inactive | inactive | inactive | inactive |
| CCOc1cc(C(=O)NCc2cccc(C(F)(F)F)c2)ccc1-c1nc2ccc(Cl)cc2[nH]1 | 31% | 7% | -6 | 88% (active) | inactive | inactive | inactive | inactive |
| Cc1cc(NCCc2ccccc2)nc(/N=C(\N)Nc2cccc(F)c2)n1 | -1% | -6% | -2 | 91% (active) | inactive | inactive | inactive | inactive |
| Cc1cc(C(=O)Nc2ccc3c(c2)CCN3C2CCN(Cc3csc4ccccc34)C2)no1 (stereo not drawn) | 96% (active) | 1% | 0 | 96% (active) | inactive | inactive | inactive | inactive |
| Cc1ccc(O)cc1Nc1ccnc2cc(-c3csc(CN(C)CCN(C)C)n3)ccc12 | 80% (active) | 3% | 4 | 101% (active) | inactive | inactive | inactive | inactive |
| C=Cc1ccccc1C1(O)CCN(CCCCNC(=O)c2ccc(-c3ccc(C#N)cc3)cc2)CC1 | 64% (active) | 27% | 0 | 88% (active) | inactive | inactive | inactive | inactive |
| CCOc1ccc(Br)cc1/C=C/C(=O)Nc1ccc2c(c1)CCCN(C)C2 | 17% | 40% | -1 | 90% (active) | inactive | inactive | inactive | inactive |
| CC1(C)N=C(N)N=C(N)N1OCCSCc1cc(Cl)sc1Cl | 72% (active) | 70% (active) | -2 | 93% (active) | inactive | inactive | inactive | inactive |
| CCOC(=O)c1cn(CC)c2cc(O[C@H]3CCN(C(=O)OC(C)(C)C)C3)ccc2c1=O | 75% (active) | 9% | -1 | 98% (active) | inactive | inactive | inactive | inactive |
| COc1ccccc1C1CN(CCNC(=O)c2ncc(C)[nH]2)Cc2ccccc2O1 (stereo not drawn) | 86% (active) | 4% | 0 | 90% (active) | inactive | inactive | inactive | inactive |
| CN1CCCN(Cc2cccc(-c3ccc(NC(=O)c4ccc(Cl)cc4)cc3)c2)CC1 | 35% | 31% | -5 | 97% (active) | inactive | inactive | inactive | inactive |
| CCOC(=O)COc1cccc(CNc2ccc3nc(N)nc(N)c3c2)c1 | 99% (active) | 18% | 4 | 100% (active) | inactive | inactive | inactive | inactive |
| Cn1c(=N)n(CC(=O)N2CCc3ccc(Cl)cc3C2Cc2ccc(Cl)c(Cl)c2)c2ccccc21 (stereo not drawn) | 52% (active) | 99% (active) | -1 | 102% (active) | inactive | inactive | inactive | inactive |
| CN(C)CCN(C)Cc1ccc(-c2cccc(NC(=O)c3ccc(Cl)cc3)c2)cc1 | 71% (active) | 69% (active) | -5 | 97% (active) | inactive | inactive | inactive | inactive |
| COc1ccc(-c2cc3nc4c(c(NCCCn5ccnc5)n3n2)CCCC4)cc1 | 74% (active) | 5% | -2 | 95% (active) | inactive | inactive | inactive | inactive |
| CCNC[C@H]1CCCN1CCOc1ccc(-n2cnc3cc(-c4ccc(Cl)cc4)sc3c2=O)cc1OC | 39% | 53% (active) | -11 | 97% (active) | inactive | inactive | inactive | inactive |

| Compound | growth inhibition [1] | inhibition [2] | inhibition [3] [%] | growth inhibition [4] | outcome [5] | outcome [6] | outcome [7] | outcome [8] |
| --- | --- | --- | --- | --- | --- | --- | --- | --- |
| O=C(Nc1ccc(C(F)(F)F)cc1)NC1CCN(c2ccnc3ccccc23)C1 (stereo not drawn) | 89% (active) | 13% | 0 | 102% (active) | inactive | inactive | inactive | inactive |
| Cc1ccc(C)c2sc(N(CCCn3ccnc3)C(=O)C=Cc3cccs3)nc12 | 93% (active) | 20% | 0 | 101% (active) | inactive | inactive | inactive | inactive |
| CCOc1ccc(C2CCN(CCCCNC(=O)c3ccc(NC(=O)c4ccc(Cl)cc4)cc3)CC2)c(Cl)c1 | 96% (active) | 32% | -2 | 101% (active) | inactive | inactive | inactive | inactive |
| CN1CCC(Oc2ccc(NC(=O)c3ccc4c(=O)n(Cc5ccccc5)cnc4c3)cc2Cl)CC1 | 20% | 23% | 0 | 95% (active) | inactive | inactive | inactive | inactive |
| CCOc1ccc(-c2nc(NC(=O)Cc3cccc(OC)c3)sc2C)cc1 | 28% | 15% | 3 | 97% (active) | inactive | inactive | inactive | inactive |
| Cn1c(=N)cc(-c2ccc(Br)cc2)c2c(=O)[nH]c(N)nc21 | 57% (active) | 5% | 1 | 80% (active) | inactive | inactive | inactive | inactive |
| COc1ccc2c(=O)c(C3CCC(c4ccc(Cl)cc4)CC3)c(C)[nH]c2c1 (stereo not drawn) | 84% (active) | 2% | 1 | 97% (active) | inactive | inactive | inactive | inactive |
| CC(CN1CCN(C)CC1)C(=O)Nc1cccc(-c2ccc(-c3nc4ccccc4[nH]3)s2)c1 (stereo not drawn) | 59% (active) | 2% | 2 | 97% (active) | inactive | inactive | inactive | inactive |
| O=C(COc1ccc(Cl)c(Cl)c1)NCCCCCN1CCCN(C(=O)Nc2cc(Cl)cc(Cl)c2)CC1 | 1% | 44% | -5 | 89% (active) | inactive | inactive | inactive | inactive |
| CS(=O)(=O)CCNCc1cccc(-c2cc3c(Nc4ccc(OCc5ccccc5)cc4)ncnc3cn2)c1 | 26% | 3% | 2 | 101% (active) | inactive | inactive | inactive | inactive |
| COc1cccc(C(C)(C)NC[C@@H](O)[C@H](Cc2ccccc2)NC(=O)c2cc(C3CCCC3)cc(N3CCCCS3(=O)=O)c2F)c1 | 99% (active) | 16% | 7 | 99% (active) | inactive | inactive | inactive | inactive |
| CC(C)(C)NCc1cc(Nc2ccnc3cc(Cl)ccc23)ccc1F | 100% (active) | 21% | 6 | 101% (active) | inactive | inactive | inactive | inactive |
| CCN(CC)c1ccc(-c2nc3ncc(Cl)cc3[nH]2)cc1 | 85% (active) | 16% | -5 | 85% (active) | inactive | inactive | inactive | inactive |
| CC1(C)N=C(N)N=C(N)N1OCCOc1cccc(C(F)(F)F)c1 | 97% (active) | 67% (active) | -2 | 93% (active) | inactive | inactive | inactive | inactive |
| CC(C)C[C@H](NC(=O)c1cc(-c2ccc(F)cc2)no1)C(=O)O (tested in a mixture with another compound) | 4% | 7% | -2 | 82% (active) | inactive | inactive | inactive | inactive |
| NC1=NC(CCc2ccccc2)N(c2ccccc2)C(N)=N1 (stereo not drawn) | 15% | 1% | -9 | 94% (active) | inactive | inactive | inactive | inactive |
| CC(C(=O)OCCOCn1cnc2c(=O)[nH]c(N)nc21)N(C)C(=O)OC(C)(C)C (stereo not drawn) | -1% | 28% | 2 | 87% (active) | inactive | inactive | inactive | inactive |
| Cc1ccc(O)cc1Nc1ccnc2ccc(C(C)(C)C)cc12 | 100% (active) | 6% | 3 | 100% (active) | inactive | inactive | inactive | inactive |
| COc1ccc2c(c1)CCCC2C(C)NCC(O)c1cccc(C(F)(F)F)c1 (stereo not drawn) | 99% (active) | 3% | -3 | 99% (active) | inactive | inactive | inactive | inactive |
| Clc1ccc2c(NCCc3ccccc3)ccnc2c1 | 99% (active) | 31% | -3 | 93% (active) | inactive | inactive | inactive | inactive |
